# Bioassay records deposited in PubChem BioAssay by National Center for Advancing Translational Sciences (NCATS).
# FEN1 inhibitor: human FEN1 inhibition. P39748. Recombinant FEN1 flap cleavage, fluorescence, 15 min. Potency, µM (top dose mostly 114 µM), without a hit: top-dose activity change, negative = inhibition, most hits filed as inhibitors. actives 0.35% (n = 390,000). AID 588795; also: nearly all actives have a fitted effect of over 65% in size
#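 Concentration–response screening of FEN1 (10 nM): 15 min compound preincubation at room temperature, reaction started with 50 nM substrate and read at 0 and 15 min. Corrected, normalized data were fitted by a four-parameter Hill equation.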
# BLM helicase inh: inhibitors of human Bloom syndrome helicase BLM; recombinant BLM DNA unwinding, fluorescence dequenching; actives 0.2% (n = 350,000); AID 2528; P54132; Potency, µM (series often up to 56.1 µM), for inactives: top-dose activity change, negative = inhibition, hits mostly inhibitors;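 also: plate controls were vehicle for no effect and no enzyme for full effect; nearly all actives have a fitted effect of over 35% in size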
# RECQ1 inh: inhibitors of human RECQ1 DNA helicase. actives 0.54% (n = 240,000). P46063. RECQ1 DNA unwinding, red fluorescence kinetic read. Potency, µM (highest dose often 57.3 µM), inactives show at the highest dose activity, negative = inhibition, usual class: inhibitors;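 also: plate controls were vehicle for no effect and no enzyme for full effect; nearly all actives have a fitted effect of over 30% in size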
#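 RECQ1T1 50 nM; forked duplex (20 bp + 30-nt ss tails) 200 nM, ATP 2 mM final; pH 8.0, 2 mM MgCl2, 2.5 ug/ml poly(dI-dC); 15 min compound preincubation; discontinuous kinetic read over 2 h at RT.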
# APEX1 inh: blocks human APE1 abasic DNA cleavage; recombinant APE1, TAMRA/BHQ-2 abasic DNA cleavage fluorescence; Potency, µM (highest dose often 65.8 µM), inactives show at the highest dose activity change, negative = inhibition, hits mostly inhibitors; actives 0.35% (n = 350,000); AID 2517;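 also: plate controls were vehicle for no effect and reference inhibitor for full effect; nearly all actives have a fitted effect of over 55% in size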
#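 0.75 nM APE1 + cpd, 15 min RT; start w/ 50 nM TAMRA/BHQ-2 THF-abasic dsDNA; kinetic fluor 525/598 nm ×3 reads @60 s; Δ(read3−read1); normalized to DMSO and NSC13755 control wells.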
# Tb PGK inh: inhibitors of T. brucei phosphoglycerate kinase; PGK/GAPDH coupled, Kinase-Glo luminescence, 60 min; Potency, µM (series often up to 57.5 µM), for inactives: top-dose activity change, negative = inhibition, usual class: inhibitors; AID 602233; P07378; actives 0.043% (n = 380,000); also: nearly all actives have a fitted effect of over 60% in size
#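 Recombinant glycosomal PGK reaction used 1,3-bisphosphoglycerate generated in-well by GAPDH (100nM final) in 100mM TEA pH 7.6, 5mM MgCl2, 0.01% Tween-20. After 60 minutes at room temperature, ATP was read by Kinase-Glo Plus luminescence end-point.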
# GLS inh: blocks human kidney-isoform glutaminase activity; actives 0.21% (n = 410,000); GLS enzymatic activity, qHTS titration; Potency, µM (series often up to 45.5 µM), for the others: at the highest dose activity change, negative = inhibition, usual class: inhibitors; O94925
# Target sequence (O94925 whole entry, looked up, canonical isoform): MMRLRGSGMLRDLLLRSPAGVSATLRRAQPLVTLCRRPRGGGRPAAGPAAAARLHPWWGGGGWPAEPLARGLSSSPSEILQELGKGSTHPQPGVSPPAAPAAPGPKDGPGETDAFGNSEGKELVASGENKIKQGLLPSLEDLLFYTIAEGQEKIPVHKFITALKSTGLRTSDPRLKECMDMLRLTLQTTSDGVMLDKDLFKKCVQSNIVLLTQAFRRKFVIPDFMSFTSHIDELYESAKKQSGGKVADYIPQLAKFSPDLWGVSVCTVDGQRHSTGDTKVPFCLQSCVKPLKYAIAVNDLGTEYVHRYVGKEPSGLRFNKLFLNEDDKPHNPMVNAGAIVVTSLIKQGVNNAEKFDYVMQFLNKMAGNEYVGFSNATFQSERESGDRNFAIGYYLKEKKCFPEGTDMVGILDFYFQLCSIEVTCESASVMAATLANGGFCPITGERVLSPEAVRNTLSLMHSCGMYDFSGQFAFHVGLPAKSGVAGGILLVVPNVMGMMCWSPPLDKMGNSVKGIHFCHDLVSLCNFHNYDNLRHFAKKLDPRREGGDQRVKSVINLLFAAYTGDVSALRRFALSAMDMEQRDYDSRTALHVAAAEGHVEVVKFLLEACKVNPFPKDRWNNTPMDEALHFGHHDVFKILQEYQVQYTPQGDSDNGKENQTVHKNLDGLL
#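 Glutamate formation by hKGA was monitored fluorometrically using coupled glutamate oxidase, HRP and Amplex Red. Substrate was added as 1 mM L-glutamine solution; incubation was 30 min at RT after an initial read.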
# The depositor's hits bear a star; i = inactive; ? = inconclusive; . = not tested or not shown; ! = a repeat was not active; [ ] = dose if it differs, or a comment. In the library only some 0.86% were active in any assay of this set; here they are far more common. Calls follow the shape of the dose curve; as a rule, active = well fitted curve in the direction sought with a large enough effect; inconclusive = small, poorly fitted or top-dose-only effect, or another doubt; inactive = no such curve, though single readings can be large; an effect the other way counts as inactive or inconclusive. Unless noted, % is scaled to controls: 0 for no effect and ±100 for the full control effect; potency is read from the fitted curve at half-maximal effect.
SMILES,FEN1 inhibitor,BLM helicase inh,RECQ1 inh,APEX1 inh,Tb PGK inh,GLS inh
CC(C)CC(=O)N[C@H](C(=O)N[C@H](C(=O)N[C@@H](CC(C)C)[C@@H](O)CC(=O)N[C@@H](C)C(=O)N[C@@H](CC(C)C)[C@@H](O)CC(=O)O)C(C)C)C(C)C,17%,1%,32µM*!,7%,i,-7%
CCCC(=O)OCCNc1cc(SCc2ccco2)c2nonc2c1[N+](=O)[O-],-26%,13µM*,3%,6%,-5%,3%
NC(=O)C1CCN(c2nc(-c3ccccc3Cl)cs2)CC1,.,.,.,30%,.,.
COc1ccc(CNCC(O)COc2ccc3[nH]c(=O)ccc3c2)cc1OC (stereo unspecified),.,.,.,.,.,-6%
CN(C)c1ccc(C=c2c3cc(O)ccc3n3c2cc(-c2ccccc2)[n+]3C)cc1,7.9µM*,.,.,.,i,-10%
Cc1ccc(/C=C/C2=Cc3c(sc(NC(=O)CSc4n[nH]c(N)n4)c3C#N)C(C)(C)C2)o1,.,?,20µM*,-7%,.,.
Cc1ccc(-n2c(Cc3ccccc3)n[nH]c2=S)c(C)c1,18%,-2%,i,10%,-4%,-4%
Nc1[nH]n2c(=O)cc(-c3ccccc3)nc2c1N=Nc1ccccc1,7%,-4%,-6%,2%,-1%,8%
Cc1cc(C(=O)N/N=C/c2ccco2)n[nH]1,-1%,0%,i,21%,3%,3%
O=C(Cn1sc2ccccc2c1=O)NC12CC3CC(CC(C3)C1)C2,-2%,0%,-12%,3%,-2%,?
O=C1CCCC2=C1Sc1ccccc1N2,-11%,-9%,i,15%,11%,13µM*
CCC(Oc1ccccc1)C(=O)NC1C(=O)N2C1SC(C)(C)C2C(=O)O (stereo unspecified),2%,-6%,i,4%,-2%,25µM*
Cc1cccn2c(=O)c3cc(C(=O)NCc4ccco4)c(=N)n(C4CCCCC4)c3nc12,-28%,47%,.,17µM*,2%,-6%
CCCCC(CC)CN=C(N)NC(N)=NCCCCCCN=C(N)NC(N)=NCC(CC)CCCC (stereo unspecified),50µM*,?,14%,-14%,i,16µM*
CC(C)OC(=O)c1ccc(NCc2cc(O)ccc2O)cc1,4%,.,.,.,-8%,-20%
CS(=O)(=O)c1ccc(NC(=O)COc2ccccc2C(=O)Nc2ccccc2)cc1,1%,.,.,.,.,.
CCc1nnc(NS(=O)(=O)c2ccc(NC(=S)NC(=O)/C=C/c3ccc(OC)cc3)cc2)s1,50µM*,?,3%,2%,?,24%
COc1cccc(/C=N/NC(=O)c2cc3cc([N+](=O)[O-])ccc3s2)c1O,50µM*,16µM*,-20%,2µM*,?,-7%
Cc1c(Br)c(O)c(Br)c(O)c1/C=N/n1c(-c2ccccc2)n[nH]c1=S,35µM*,-2%,.,44%,-22%,?
O=C(O)CCN1C(=O)/C(=C2\C(=O)N(Cc3ccccc3Cl)c3ccccc32)SC1=S,.,-21%,.,7.5µM*,.,.
NCCCC[C@H]1NC(=O)[C@H](CCC(=O)O)NC(=O)c2cc([N+](=O)[O-])cc(I)c2OCC[C@@H](C(N)=O)NC1=O,22µM*,6%,i,?,?,?
Cc1ccc(C2CC(=O)Oc3cc4c(cc32)OCO4)cc1 (stereo unspecified),.,-18%[75.6 µM],32µM*,?,.,.
COC(=O)c1cc2c([nH]c1=O)CC(c1ccccc1)CC2=O (stereo unspecified),-15%,.,.,.,.,.
COc1cc(/C=C2\C=Cc3ccccc32)ccc1N(C)C,-14%,.,.,.,.,.
COc1cc(/C=C2\SC(=S)N(C(C(=O)O)c3ccccc3)C2=O)ccc1O (stereo unspecified),-26%,-8%,22µM*,-11%,i,?
SMILES,FEN1 inhibitor,BLM helicase inh,RECQ1 inh,APEX1 inh,Tb PGK inh,GLS inh
C/C(=N/OC(=O)c1ccc(C)cc1)c1cccs1,-9%,0%,-6%,-2%,32µM*,-16%
Cc1ccc(C(=O)N/N=C/c2cccc(OC(=O)/C=C/c3ccco3)c2)cn1,-1%,-28%,?,14µM*,-7%,13%
CCCOC(=O)CCCN1C(=O)/C(=C2\SC(=S)N(CCCC(=O)OCCC)C2=O)SC1=S,-7%,-1%,-15%,-2%,-3%,-12%
OCc1cccc(-c2noc(-c3ccccc3F)n2)c1,.,.,.,57%,.,.
O=C1NN(c2ccc(Cl)c(Cl)c2)C(=O)/C1=C/c1ccc(-c2ccccc2C(=O)O)o1,?,-2%,.,-23%,?,13µM*
CCCNC(=O)NNC(=O)c1ccc(F)cc1,12%,-4%,i,-5%,-1%,11µM*
COc1cccc(=O)c2c(C)n(-c3cc(C)cc(C)c3)c(C)c12,-6%,-8%,-10%,-6%,2%,-3%
O=c1cc(-c2ccc(O)cc2)oc2cc(O)c([C@@H]3O[C@H](CO)[C@@H](O)[C@H](O)[C@H]3O)c(O)c12,-6%,-5%,-5%,10%,-5%,5%
O=C1c2ccccc2NC(c2ccc3c(c2)OCO3)N1Cc1ccco1 (stereo unspecified),1%,.,.,.,.,.
CC(=O)N1CCOc2cc(S(=O)(=O)Nc3c(C)cccc3C(C)C)c(Cl)cc21,-1%,-5%,.,15%,2%,0%
COc1ccc(NC(=O)Nc2ccc(OC)c(OC)c2)c([N+](=O)[O-])c1,6%,2%,-4%,11%,3%,3%
CCOc1ccc2ccccc2c1C(=O)N[C@@H]1C(=O)N2[C@@H]1SC(C)(C)[C@@H]2C(=O)O,-7%,-3%,-9%,16%,2%,4µM*!
CCOC(=O)C1=C(C)N=c2s/c(=C/c3cccc([N+](=O)[O-])c3O)c(=O)n2C1c1ccc(OC)cc1OC (stereo unspecified),-35%,?,.,24µM*,?,?
CC(Sc1nc2sc3c(c2c(=O)n1-c1ccccc1)CCCC3)C(=O)O (stereo unspecified),-3%,-3%,-7%,13%,-2%,-6%
CCOC(=O)c1ccc2ncc(C(=O)OCC)c(Nc3ccc(N4CCOCC4)cc3)c2c1,-35%,-6%,-8%,-3%,i,3%
CCOC(=O)c1ccc(CN(Cc2ccccc2C)S(=O)(=O)c2ccc(C(C)(C)C)cc2)cc1,-5%,-5%,.,.,0%,1%
Cc1ccc(Oc2coc3cc(OC(=O)c4cccs4)ccc3c2=O)cc1,-2%,-9%,-13%,-6%,-1%,-2%
COc1cc(OC)cc(C(=O)NCC(=O)OCC(=O)N2c3ccccc3NC(=O)C2(C)C)c1,1%,-6%,-2%,5%,-7%,11%
CC(C)N1CCc2c(sc(NC(=O)c3cc4cc([N+](=O)[O-])ccc4s3)c2C(N)=O)C1,?,?,1%,-4%,4%,-1%
